Test systems include NCI-H23 lung; NCI-H226 lung; NCI-H322M lung; HOP-62 NSCLC; NCI-H460 lung; HOP-92 NSCLC; NCI-H522 lung; A549/ATCC NSCLC; 786-0 renal; DU-145 prostate; MALME-3M melanoma; MDA-MB-231 breast; RXF 393 renal; SF-268 CNS; SF-295 CNS; SF-539 CNS; UACC-257 melanoma; M14 melanoma; K-562 leukemia.
What all share (assay): NCI-60 one-dose screen, 48 h (100 = growth as untreated, 0 = no growth, -100 = all killed)
What all share (settings): 10 µM unless noted

The panel holds about 83,000 compounds, 20% with a hit somewhere; the sample as a whole holds those more often.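 Cells were grown in 96-well plates and exposed to the test compound at a single concentration for 48 hours; results are reported as percent growth, with values below 10 considered active.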 Values without a mark were called inactive. The source made the active and inactive calls.

`CCOC(=O)c1cnn2c(-c3ccc(Cl)cc3)nc(NCc3ccccc3)nc12`: the growth in the assay on NCI-H23 lung was 58.4%; in the assay on NCI-H226 lung it was 89.3%; with NCI-H322M lung, 99.2%; with HOP-62 NSCLC, 93.5%; in the assay on NCI-H460 lung, 78.1%; in the assay on HOP-92 NSCLC, 64.2%. For the same compound, the growth in the assay on NCI-H522 lung is 81.5%; in the assay on A549/ATCC NSCLC, 84.9%; in the assay on 786-0 renal, 6.24% (active); in the assay with DU-145 prostate, 44.6%; in the assay on MALME-3M melanoma it was 64.6%; with MDA-MB-231 breast, 77.5%. Also, the growth was 40.7% in the assay on RXF 393 renal; 28.8% with SF-268 CNS; 58.9% with SF-295 CNS; 10.7% in the assay on SF-539 CNS; 96.2% in the assay on UACC-257 melanoma; 86.8% in the assay with M14 melanoma.
On to `C=C(C=O)[C@@H]1CC=C(C=O)CC1`, for which the growth in the assay on NCI-H23 lung is -4.9% (active); with NCI-H226 lung, 71.2%; with NCI-H322M lung, -24.7% (active); in the assay with HOP-62 NSCLC, -19.7% (active); in the assay on NCI-H460 lung, -16.6% (active); with HOP-92 NSCLC, -39.9% (active). The growth was 5.01% (active) with NCI-H522 lung; 15.6% with A549/ATCC NSCLC; -19.3% (active) with 786-0 renal; -74.6% (active) with DU-145 prostate; -23.2% (active) with K-562 leukemia; -31.1% (active) in the assay with MALME-3M melanoma. Besides, the growth was -25.9% (active) in the assay on MDA-MB-231 breast; -16.7% (active) in the assay on SF-268 CNS; -15.7% (active) in the assay on SF-295 CNS; -60.4% (active) with SF-539 CNS; -9.83% (active) in the assay on UACC-257 melanoma; 14.8% in the assay on M14 melanoma.
Turning to `COC(=O)[C@]12CC[C@@H](C)[C@H](C)[C@@H]1C1=CC[C@@H]3[C@@]4(C)C(C=O)=C[C@@](C)(CO)C4=CC[C@@]3(C)[C@]1(C)CC2`, the growth with NCI-H226 lung was 58.5%; in the assay on NCI-H322M lung it was 61.3%; in the assay on HOP-62 NSCLC it was 83.8%; in the assay with NCI-H460 lung, 17.5%; in the assay with HOP-92 NSCLC, 38%; in the assay on NCI-H522 lung, 28.1%. In addition, the growth with A549/ATCC NSCLC was 29.1%; in the assay with 786-0 renal, 45.2%; in the assay on DU-145 prostate, 39.9%; in the assay on K-562 leukemia it was 16.4%; in the assay with MALME-3M melanoma, 60.1%; in the assay with MDA-MB-231 breast it was 53.2%. Besides, the growth in the assay on SF-268 CNS is 48.3%; in the assay with SF-295 CNS, 24.9%; in the assay on SF-539 CNS it was 29.8%; in the assay with M14 melanoma, 28.5%.
`C=C(CNCCc1ccc(O)cc1)[C@@H]1CC[C@]2(COC3CCCCO3)CC[C@]3(C)[C@H](CC[C@@H]4[C@@]5(C)CCC(NCCO)C(C)(C)[C@@H]5CC[C@]43C)[C@@H]12` (stereo partly specified): the growth was -54.2% (active) in the assay with NCI-H226 lung; -96.5% (active) in the assay on NCI-H322M lung; -89.2% (active) in the assay with HOP-62 NSCLC; -79.9% (active) in the assay with NCI-H460 lung; -80.8% (active) with HOP-92 NSCLC; -77.3% (active) with NCI-H522 lung. Further, the growth was -88.6% (active) in the assay with A549/ATCC NSCLC; -90.2% (active) with 786-0 renal; -91.9% (active) with DU-145 prostate; -66.1% (active) in the assay with K-562 leukemia; -86.4% (active) in the assay with MALME-3M melanoma; -94.3% (active) in the assay with MDA-MB-231 breast. Also, the growth was -88.9% (active) in the assay on RXF 393 renal; -87.9% (active) in the assay with SF-268 CNS; -82.4% (active) in the assay with SF-295 CNS; -91.9% (active) with SF-539 CNS; -85.6% (active) in the assay with UACC-257 melanoma; -86.8% (active) in the assay with M14 melanoma.
As for `NC(=S)N/N=C/C(=O)O`, the growth is 96.2% in the assay on NCI-H226 lung; 77.5% in the assay on NCI-H322M lung; 85.9% in the assay with HOP-62 NSCLC; 99.6% in the assay on NCI-H460 lung; 81.8% in the assay on HOP-92 NSCLC; 96.8% in the assay on NCI-H522 lung. In addition, the growth in the assay with A549/ATCC NSCLC is 92.2%; in the assay on 786-0 renal, 104%; in the assay with DU-145 prostate it was 106%; in the assay with K-562 leukemia it was 32.7%; in the assay with MDA-MB-231 breast, 97.1%; in the assay on RXF 393 renal it was 107%. For the same compound, the growth with SF-268 CNS was 92.4%; in the assay with SF-295 CNS it was 71.9%; with SF-539 CNS, 104%; in the assay with UACC-257 melanoma it was 86.1%; with M14 melanoma, 93.9%.
On to `N#Cc1c(-c2ccc(C(F)(F)F)cc2)cc(N2CC(O)C2)n2c1nc1ccccc12`, for which the growth is 16.9% in the assay with NCI-H226 lung; 60.8% in the assay on NCI-H322M lung; 7.8% (active) with HOP-62 NSCLC; 27.8% in the assay on NCI-H460 lung; -3.02% (active) in the assay on HOP-92 NSCLC; 34.7% with NCI-H522 lung. For the same compound, the growth in the assay on A549/ATCC NSCLC was 48.1%; in the assay on 786-0 renal, 20.7%; with DU-145 prostate, 71.4%; with K-562 leukemia it was 110%; in the assay on MALME-3M melanoma, -3.85% (active); in the assay with MDA-MB-231 breast it was 39.2%. The growth in the assay with RXF 393 renal was 21.5%; with SF-268 CNS, 32.7%; in the assay with SF-295 CNS it was 28.1%; in the assay on SF-539 CNS, 36.2%; with UACC-257 melanoma, 51.9%; in the assay on M14 melanoma, 80.6%.
For the compound `Cc1cc(-c2noc(C(F)(F)F)n2)ccc1N1CCN(c2cc(C(=O)N(C)C)no2)CC1`, the growth is 55.8% in the assay on NCI-H226 lung; 101% in the assay on NCI-H322M lung; 68.1% in the assay on HOP-62 NSCLC; 75.7% in the assay on NCI-H460 lung; 63.5% with HOP-92 NSCLC; 57% with NCI-H522 lung. Further, the growth is 67.3% in the assay with A549/ATCC NSCLC; 80.4% in the assay with 786-0 renal; 85.2% in the assay on DU-145 prostate; 33.1% in the assay with K-562 leukemia; 78.5% in the assay on MALME-3M melanoma; 69.6% in the assay on MDA-MB-231 breast. Further, the growth in the assay with RXF 393 renal was 105%; in the assay with SF-268 CNS, 82.2%; with SF-295 CNS, 49.8%; in the assay with SF-539 CNS it was 86.1%; in the assay with UACC-257 melanoma it was 54%; in the assay on M14 melanoma, 81.5%.
Regarding `CNC1(C#N)CCN(Cc2ccccc2)CC1`, the growth was 104% in the assay on NCI-H226 lung; 336% in the assay on NCI-H322M lung; 87.2% with HOP-62 NSCLC; 108% in the assay on NCI-H460 lung; 85.1% in the assay on HOP-92 NSCLC; 90.1% in the assay with NCI-H522 lung. For the same compound, the growth was 98.1% in the assay with A549/ATCC NSCLC; 73.1% with 786-0 renal; 113% with DU-145 prostate; 104% in the assay with K-562 leukemia; 226% in the assay with MALME-3M melanoma; 112% with MDA-MB-231 breast. In addition, the growth is 99.1% with RXF 393 renal; 100% in the assay on SF-268 CNS; 95.2% with SF-295 CNS; 100% with SF-539 CNS; 101% in the assay on UACC-257 melanoma; 94% in the assay on M14 melanoma.

The record behind these values is PubChem BioAssay (NCI).
